From PubChem BioAssay (NCI) come the findings set out here.

Compounds without any hit were thinned out: in the full panel of roughly 83,000, 20% have a hit.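 Cells were grown in 96-well plates and exposed to the test compound at a single concentration for 48 hours; results are reported as percent growth, with values below 10 considered active.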 Unmarked numbers belong to inactive results. Active and inactive are the calls of the source.

This assay relates to LOX IMVI melanoma. The assay can be described thus: NCI-60 one-dose screen, 48 h (100 = growth as untreated, 0 = no growth, -100 = all killed). Particulars: 10 µM.
With `O=S(=O)(NCCCNc1nccc(-c2c(-c3ccc(F)cc3)nc3sccn23)n1)c1ccc2ccccc2c1`, the growth is 37.3%.
The result for `O=C(Nc1cccc(-n2cc(-c3ccncc3)c(-c3ccc(O)c(Cl)c3)n2)c1)c1ccc(Cl)c(Cl)c1` reads 53%; that for `Cc1ccc(C)c(C(O)(c2cc(C)ccc2C)C2(O)CCCCC2)c1`, 86.6%; that for `O=C(/C=C/c1cc2ccccc2[nH]c1=O)c1ccc2c(c1)OCO2`, 76.4%.
Regarding `O=C(Nc1cccc(-n2cc(-c3ccncc3)c(-c3ccc(O)c(Cl)c3)n2)c1)Nc1ccc(Cl)c(Cl)c1`, the growth is -34.4% (active).
The figure for `O=C(Nc1ccc(OS(=O)(=O)c2ccccc2)cc1)C12CC3CC(CC(C3)C1)C2` is 40%; for `COc1ccc(-c2nn(-c3cccc(NC(=O)Nc4ccc(Cl)c(C(F)(F)F)c4)c3)cc2-c2ccncc2)cc1Cl` it is 19.9%.
The figure for `COc1ccc(-c2nn(-c3cccc(NC(=O)c4ccc(Cl)c(Cl)c4)c3)cc2-c2ccncc2)cc1Cl` is 91.2%.
With `CCOC(=O)CCC(NC(=O)c1ccc(N)cc1)C(=O)OCC` (configuration not stated), the growth was 100%.
As for `O=C(Nc1ccccc1)Nc1cccc(-n2cc(-c3ccncc3)c(-c3ccc(O)c(Cl)c3)n2)c1`, the growth was 47.7%.
The figure for `O=S(=O)(NCCNc1nccc(-c2c(-c3ccc(F)cc3)nc3sccn23)n1)c1ccc2ccccc2c1` is 71.3%.
Take `O=C(Nc1cccc(-n2cc(-c3ccncc3)c(-c3ccc(O)c(Cl)c3)n2)c1)c1cc(C(F)(F)F)cc(C(F)(F)F)c1`: the growth is 37.1%.
